A selection: hits, their analogues and other compounds. The true share with any hit is near 5.4%.
aDG glyco up: alpha-DG glycosylation activation | Pro5-aDG cells, alpha-DG glycosylation AlphaScreen (IIH6); 0% Pro5, 100% B10-LARGE cell signal | activation, % at 10 µM | hit rate 0.22% among 360,000 | AID 624168;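 active = activation of at least 8% versus controls, or a plate z-score of at least 8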;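 also: Pro5 are CHO cells carrying HIG-tagged alpha-DG that lacks glycosylation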
APOBEC3A inh: inhibitors of human APOBEC3A DNA deaminase | recombinant A3A, FAM/TAMRA ssDNA deamination fluorescence | AID 493011 | hit rate 0.41% among 330,000 | inhibition, % at 20 µM;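 active = at least 40% inhibition at 20 µM here, with at most 30% in a related deaminase screen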
Target sequence (P31941 whole entry, looked up): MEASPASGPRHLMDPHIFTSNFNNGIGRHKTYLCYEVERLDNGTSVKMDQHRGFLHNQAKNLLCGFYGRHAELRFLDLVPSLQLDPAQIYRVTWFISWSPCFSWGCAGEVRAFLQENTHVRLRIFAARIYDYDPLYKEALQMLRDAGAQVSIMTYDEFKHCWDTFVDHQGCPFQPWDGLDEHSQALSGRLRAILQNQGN
ALR H2O2 inh: human ALR oxidase inhibition via reduced H2O2; purified ALR, DTT oxidation, H2O2 HRP-luminol luminescence; inhibition, % (concentration not given with the values); P55789; AID 485317; hit rate 3.8% among 290,000;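 active = mean replicate inhibition above about 79%, with every replicate also reaching it, limit read from the data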
Target sequence (P55789 whole entry, looked up): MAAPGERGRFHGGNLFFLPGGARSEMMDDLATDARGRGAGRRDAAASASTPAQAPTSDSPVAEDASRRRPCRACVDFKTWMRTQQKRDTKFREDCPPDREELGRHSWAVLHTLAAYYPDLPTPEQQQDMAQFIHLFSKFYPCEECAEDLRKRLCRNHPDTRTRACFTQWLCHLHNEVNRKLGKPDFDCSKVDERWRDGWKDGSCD
rCAG RNA binder: r(CAG) repeat RNA binding; inhibition, % at 3 µM; TO-PRO-1 dye displacement fluorescence; hit rate 1.3% among 370,000;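 active = inhibition above the plate cutoff, the mean of all test compounds on that plate plus 3 SD, cut at about 35% in these data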;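 also: higher means more dye released from RNA so lower well fluorescence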
PHOSPHO1 block: PHOSPHO1 (human) inhibition | inhibition, % at 13.3 µM | AID 1565 | recombinant PHOSPHO1, absorbance phosphatase assay | hit rate 1.1% among 290,000; in the data active = inhibition above about 60%
Target sequence (Q8TCT1 whole entry, looked up): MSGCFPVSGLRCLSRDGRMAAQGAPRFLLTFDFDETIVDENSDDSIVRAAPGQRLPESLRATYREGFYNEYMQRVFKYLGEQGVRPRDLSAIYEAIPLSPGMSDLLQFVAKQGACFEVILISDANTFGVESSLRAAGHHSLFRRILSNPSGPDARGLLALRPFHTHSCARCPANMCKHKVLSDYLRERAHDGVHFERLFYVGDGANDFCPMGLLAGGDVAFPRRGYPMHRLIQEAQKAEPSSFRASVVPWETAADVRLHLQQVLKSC
A3G deaminase: APOBEC3G (human) deaminase inhibition; Q9HC16; recombinant A3G, ssDNA deamination FAM/TAMRA fluorescence; inhibition, % at 20 µM; hit rate 0.28% among 330,000; AID 493012;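 active = inhibition of at least 40% at 20 µM, with no more than 30% in the related APOBEC3A deaminase screen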
A3A conf: confirmation of human APOBEC3A DNA deaminase inhibitors. hit rate 63% among 1,400. shares compounds with APOBEC3A inh. AID 493151. recombinant A3A, ssDNA deaminase UDG fluorescence assay. inhibition, % at 20 µM;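 active = inhibition reaching a set limit, 80% of the first screen's cutoff, at 20 µM in any replicate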
UDG A3A counter: counter-screen for APOBEC3A inhibitors: UDG | shares compounds with APOBEC3A inh | UDG counterscreen, FAM/TAMRA uracil oligo fluorescence | inhibition, % at 20 µM | 1,000 tested, under 10 active | AID 504714; call rule not given here
Large screens that a line does not name were inactive (follow-up assays come after a bar, where shown).

N#C/C(=C\c1cn(-c2ccccc2)nc1-c1cccnc1)c1nnc2n1CCCCC2	APOBEC3A inh 43 | A3A conf inactive | UDG A3A counter inactive
Cc1ccc(CN2C(=O)N/C(=C\c3cccn3-c3cccc(C(=O)O)c3)C2=O)cc1	APOBEC3A inh 79, rCAG RNA binder 47 | A3A conf 80 | UDG A3A counter inactive
CN1CCN(S(=O)(=O)c2cccc(C(=O)Nc3cc(Cl)ccc3N3CCOCC3)c2)CC1	APOBEC3A inh 51 (no result: ALR H2O2 inh, PHOSPHO1 block) | A3A conf 31 | UDG A3A counter inactive
Cc1ccc(C(=O)O)cc1-c1ccc(C=C2C(=O)c3ccccc3C2=O)o1	APOBEC3A inh 44 | A3A conf 35 | UDG A3A counter inactive
CCc1noc(C)c1C(=O)Nc1cc(S(=O)(=O)N2CCOCC2)ccc1N1CCN(CC)CC1	APOBEC3A inh 48 (no result: PHOSPHO1 block) | A3A conf 60 | UDG A3A counter inactive
CC1(OC(=O)C2CCCC2)C(=O)C=C2C=C3CCCCN3C=C2C1=O (configuration not stated)	APOBEC3A inh 44 (no result: rCAG RNA binder) | A3A conf 23 | UDG A3A counter inactive
CCN(CC(=O)Nc1ccc(NC(C)=O)cc1)C(=O)/C=C/c1cn(-c2ccccc2)nc1-c1cccs1	APOBEC3A inh 45 (no result: PHOSPHO1 block) | A3A conf inactive
CC(C)C[C@H]1COc2cccc(F)c2S(=O)(=O)N1Cc1cn(Cc2ccc(F)cc2)nn1	none (no result: aDG glyco up, APOBEC3A inh, ALR H2O2 inh, PHOSPHO1 block, A3G deaminase)
O=C(CSc1nnc(-c2ccccc2F)n1Cc1ccco1)Nc1ccccc1-c1ccccc1	none (no result: aDG glyco up, APOBEC3A inh, ALR H2O2 inh, PHOSPHO1 block, A3G deaminase)
Cc1ccc(C)c(-n2c(-c3ccncc3)n[nH]c2=S)c1	none
Cc1cccc(NC(=S)NNC(=O)c2ccccc2Br)c1	ALR H2O2 inh inconclusive
O=C(COc1cccc(C(F)(F)F)c1)NCC(c1ccco1)N1CCCC1 (configuration not stated)	APOBEC3A inh 46 (no result: ALR H2O2 inh, PHOSPHO1 block) | A3A conf inactive
COc1cc(OC)c2ccc(=O)oc2c1C(CCN1CCCC1)c1ccc2c(c1)OCO2 (configuration not stated)	APOBEC3A inh 64 (no result: ALR H2O2 inh) | A3A conf inactive
COc1cc(/C=N/Nc2ccc(Cl)c(C(=O)O)c2)ccc1OC(=O)c1ccc(F)cc1	none
Cc1ccc(-n2c(SCC(=O)N/N=C/C=C\c3ccco3)nnc2-c2ccccc2)cc1	none (no result: aDG glyco up, APOBEC3A inh, ALR H2O2 inh, PHOSPHO1 block, A3G deaminase)
Oc1ccc(Nc2nc3ccccc3nc2Nc2ccc(O)cc2)cc1	APOBEC3A inh 42, ALR H2O2 inh 96, PHOSPHO1 block 100 (no result: rCAG RNA binder) | A3A conf 43 | UDG A3A counter inactive
COc1ccc(C2CC(=O)C(c3ccc(C(C)=O)cc3)=CN2Cc2ccccc2)cc1 (configuration not stated)	none (no result: aDG glyco up, APOBEC3A inh, ALR H2O2 inh, PHOSPHO1 block, A3G deaminase)
N#Cc1cc(N2CCCCC2)c([N+](=O)[O-])cc1C#N	none
O=C(CN1CCCC1)Nc1sc2c(c1C(=O)Nc1ccc(Br)cc1)CCC2	none
COc1cc(/C=N/n2c(-c3cc(C)[nH]n3)n[nH]c2=S)ccc1O	none (no result: ALR H2O2 inh)
COCCn1c2nc(=O)n(-c3ccccc3)c(=O)c-2nc2ccccc21	none (no result: APOBEC3A inh, ALR H2O2 inh, PHOSPHO1 block, A3G deaminase)
O=C(c1ccc(=O)oc1)N1CCCc2ccccc21	APOBEC3A inh 71, ALR H2O2 inh 89 | A3A conf 60
CCCC[C@H](C(=O)N(C)c1ccccc1)[C@@H](O)c1ccc(Cl)cc1	none (no result: aDG glyco up, APOBEC3A inh, ALR H2O2 inh, PHOSPHO1 block, A3G deaminase)
COc1cc(C(=O)NCc2ccco2)c(Br)c(OC)c1OC	APOBEC3A inh 51 | A3A conf inactive | UDG A3A counter inactive
COc1ccc(Cl)cc1NC(=S)NNC(=O)CC(C)C	none
CCOC(=O)c1ccc2c(c1)N(C)C(=O)c1ccccc1S2	APOBEC3A inh 57 (no result: rCAG RNA binder) | A3A conf 82 | UDG A3A counter inactive
CCN(c1ccccc1)S(=O)(=O)c1cc(C(=O)OC(C)C(=O)Nc2ccc3c(c2)OCCO3)ccc1C (configuration not stated)	APOBEC3A inh 50 (no result: ALR H2O2 inh) | A3A conf 37 | UDG A3A counter inactive
CC1(C)CC(=O)C=C(C#CC2(O)CCCCC2)C1	none (no result: APOBEC3A inh, ALR H2O2 inh, PHOSPHO1 block, A3G deaminase)
Cc1nc2cc(C(=O)N3CCN(C(=O)C(Cl)Cl)CC3)ccc2n1C1CCCC1	none (no result: aDG glyco up, APOBEC3A inh, ALR H2O2 inh, PHOSPHO1 block, A3G deaminase)
CCN1C(=NCC2CC2)N[C@@H](c2ccccc2)C(C(=O)OC)=C1C	APOBEC3A inh 46 (no result: PHOSPHO1 block) | A3A conf 80 | UDG A3A counter inactive
O=C(CSc1ccccn1)N1CCc2ccccc21	APOBEC3A inh 66 | A3A conf inactive
CCCc1nc2sc3c(SCC(=O)NCc4ccco4)ncnc3c2c2c1CCC2	APOBEC3A inh 54 | A3A conf 42 | UDG A3A counter inactive
O=C(c1cc(-c2cccc(Cl)c2)nc2ccccc12)N1CCN(c2ccccn2)CC1	none
CC(=O)c1cc(-c2cccc(CO)c2)c(=O)n2c1CCC2	none (no result: aDG glyco up, APOBEC3A inh, ALR H2O2 inh, PHOSPHO1 block, A3G deaminase)
Cc1ccc(Cc2c(-c3ccc(C)cc3)nc3ccc(Br)cn23)cc1	none (no result: APOBEC3A inh, ALR H2O2 inh, PHOSPHO1 block, A3G deaminase)
O=C(O)c1ccc(N/N=C/C=C/c2ccc([N+](=O)[O-])o2)cc1	APOBEC3A inh 48 | A3A conf 41
COc1ccc(S[C@]2(C(=O)N3CCCC3)CC(=O)N(c3ccccc3OC)[C@@H]2c2ccc(OC)cc2)cc1	none (no result: aDG glyco up, APOBEC3A inh, ALR H2O2 inh, PHOSPHO1 block, A3G deaminase)
CN1CCN(S(=O)(=O)c2cccc(C(=O)N3CCN(c4ccccc4F)CC3)c2)CC1	APOBEC3A inh 44 (no result: PHOSPHO1 block) | A3A conf 45 | UDG A3A counter inactive
O=C1[C@@H]2Cc3c([nH]c4ccccc34)[C@@H](c3ccccc3)N2C(=O)[C@@H]2Cc3c([nH]c4ccccc34)[C@@H](c3ccccc3)N12	none (no result: aDG glyco up, APOBEC3A inh, ALR H2O2 inh, rCAG RNA binder, A3G deaminase)
Cc1ccccc1NC(=O)NNC(=O)CCc1ccccc1	APOBEC3A inh 41 | A3A conf inactive
Cc1cc(C)n(-c2nc(NCCCO)c3c4c(sc3n2)CCCC4)n1	none
CC[N+](C)(CC)CC(=O)OCC1C(C)C=C(C)CC1C (configuration not stated)	APOBEC3A inh 73 | A3A conf 82 | UDG A3A counter inactive
CCn1c(/C=C/c2cc[n+](C)cc2)nc2ccccc21	APOBEC3A inh 53 | A3A conf 47
CCn1c(SCC(=O)NCCc2ccccc2)nnc1C(C)C	none
Cc1ccc(CN2CCSc3ccc(C(=O)NCc4ccco4)cc32)cc1	none

Screens deposited in PubChem BioAssay by several laboratories.
